High-throughput results from PubChem.
Only some compounds are listed: those with a hit (about 9.2% of all), similar ones and a draw of the others.
Rab9 prom act: qHTS Assay for Rab9 Promoter Activators | Potency, µM (titrated, usually from 9.22 µM), for the others: top-dose activation, negative = inhibition, actives largely listed as activators | Huh7 Rab9 promoter-luciferase reporter, luminescence, 24 h | 320,000 compounds, 2.8% hits; further: % of control where 0% means no effect; nearly all actives have a fitted effect of over 60% in size
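Promoter activation is measured as luciferase luminescence in Huh7 cells stably transfected with a Rab9 promoter–luciferase construct, following 24 h compound exposure at 37 °C and 10 min reagent incubation at ambient temperature.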
NPC1 promoter act: qHTS Assay for NPC1 Promoter Activators; Huh7 NPC1 promoter luciferase reporter, 24 h; Potency, µM (doses to about 9.22 µM), for inactives: top-dose activation, most hits filed as activators; 320,000 compounds, 2.4% hits; further: % of control where 0% means no effect; nearly all actives have a fitted effect of over 60% in size
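Cells: Huh7 expressing luciferase under the NPC1 promoter, 1500/well. Seeded 2 h, compound added, incubated 24 h at 37 °C. Luciferase reagent, 10 min ambient, then luminescence.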
ELG1 genotoxic: qHTS screen for small molecules that induce genotoxicity in human embryonic kidney (HEK293T) cells expressing luciferase-tagged ELG1. HEK293T ELG1-luciferase reporter, luminescence, 16 h. AID 504466, 2011. Potency, µM (doses to about 46 µM), for the others: top-dose activity change, positive = activation, hits mostly activators. 330,000 compounds, 1.3% hits; further: % of control where 0% means no effect; nearly all actives have a fitted effect of over 60% in size
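ELG1-luciferase HEK293T cells, 2,000/well; compound pinned in; 16 hr, 37 °C, 5% CO2; ONE-Glo, 30 min RT; luminescence on CCD imager.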
SMN2 splice enh: qHTS Assay for Enhancers of SMN2 Splice Variant Expression. HEK293 SMN2-luciferase splicing reporter, luminescence, 30-36 h. Potency, µM (highest dose often 46.1 µM), for the others: at the top dose activity change, positive = activation, hits mostly activators. 210,000 compounds, 2.8% hits. AID 1458, 2008; further: % of control where 0% means no effect; nearly all actives have a fitted effect of over 55% in size
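HEK293 cells carry an SMN2 […]–luciferase reporter in which exon 7 inclusion puts luciferase in frame. Cells were plated 10-12 h before compound addition, then incubated 30-36 h at 37C. ONE-Glo luminescence was read; sodium butyrate at 4.5 mM final served as control.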
FLuc modulator: qHTS profiling assay for firefly luciferase inhibitor/activator using purifed enzyme and Km concentrations of substrates (counterscreen for miR-21 project). 360,000 compounds, 6.9% hits. purified FLuc, Km substrates, luminescence inhibition. Luciferin 4-monooxygenase (Photinus pyralis), P08659. Potency, µM (titrated, usually from 57.5 µM), inactives show at the top dose activity change, negative = inhibition, actives largely listed as inhibitors;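 further: plate controls were vehicle for no effect and reference inhibitor for full effect; nearly all actives have a fitted effect of over 55% in size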
Target sequence (P08659 whole entry, looked up): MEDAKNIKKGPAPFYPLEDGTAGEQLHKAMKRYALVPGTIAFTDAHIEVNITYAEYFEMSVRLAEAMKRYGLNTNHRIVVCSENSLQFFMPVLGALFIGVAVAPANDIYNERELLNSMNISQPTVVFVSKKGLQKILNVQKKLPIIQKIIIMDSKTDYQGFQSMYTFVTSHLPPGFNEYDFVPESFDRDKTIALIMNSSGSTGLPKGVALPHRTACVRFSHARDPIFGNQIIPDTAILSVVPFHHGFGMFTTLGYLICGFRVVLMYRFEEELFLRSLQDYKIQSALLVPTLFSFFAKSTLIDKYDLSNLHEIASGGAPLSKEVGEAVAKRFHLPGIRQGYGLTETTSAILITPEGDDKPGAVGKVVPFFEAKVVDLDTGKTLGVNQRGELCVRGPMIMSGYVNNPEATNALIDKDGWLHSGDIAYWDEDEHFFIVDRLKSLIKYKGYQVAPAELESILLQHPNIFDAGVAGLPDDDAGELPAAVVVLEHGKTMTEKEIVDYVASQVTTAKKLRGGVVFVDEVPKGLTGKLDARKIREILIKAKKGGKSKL
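Purified P. pyralis luciferase, 10 nM final, with Km-level 10 uM D-luciferin and 10 uM ATP in 50 mM Tris acetate pH 7.5, 10 mM Mg acetate, 0.01% Tween-20, 0.05% BSA; 6-point qHTS titration about 60 µM downward; luminescence read.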
ELG1 repair inh: qHTS screen for small molecules that inhibit ELG1-dependent DNA repair in human embryonic kidney (HEK293T) cells expressing luciferase-tagged ELG1; HEK293T ELG1-luciferase reporter, luminescence, 16 h; DNA damage induced by 5-fluorouridine; Potency, µM (series often up to 46.1 µM), for the others: at the top dose activity change, negative = inhibition, most hits filed as inhibitors; 330,000 compounds, 2.3% hits; AID 504467, 2011; further: on the % scale 0 is the no-effect control and ±100 the full control effect; nearly all actives have a fitted effect of over 55% in size
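Reporter activity after DNA damage by 5-fluorouridine is monitored. Compound-treated cells incubate 16 hr at 37 °C, then ONE-Glo is added for 30 min before luminescence reading.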
* marks the source's active call; other numbers are inactive results; ? = inconclusive; nt = no result given. The call rests on the fitted dose curve; in most records, active means well fitted curve in the direction sought with a large enough effect; inconclusive means small, poorly fitted or top-dose-only effect, or another doubt; inactive means no such curve, though single readings can be large; an effect the other way counts as inactive or inconclusive. Potency means the concentration at half of the fitted maximal effect.

SMILES | Rab9 prom act | NPC1 promoter act | ELG1 genotoxic | SMN2 splice enh | FLuc modulator | ELG1 repair inh
O=C(NCc1ccc(Cl)cc1)c1ccc(CSc2nc3ccncc3[nH]2)cc1 | -1.4% | 0.7% | -9.1% | nt | -11.2% | ?
O=C(COC(=O)c1ccc(F)cc1F)NC1CC1 | 3.0% | 0.9% | 10.9% | -9.6% | -2.0% | -15.5%
Cc1ccccc1OCCNC(=O)c1ccc2ccccc2n1 | 3.16µM* | ? | 20.6µM* | 22.4µM* | 4.78µM* | ?
CCOC(=O)C[N+]1(C)CCN(C(C)=O)CC1 | -4.6% | -4.6% | 1.5% | -34.2% | -1.0% | -16.5%
O=C(Nc1cnccn1)c1csc2ccccc12 | ? | 25.2% | ? | ? | 19µM* | ?
COC(=O)Cc1c(C)nc2nc(-c3ccc(OC)cc3)[nH]n2c1=O | 1.5% | 12.1% | ? | -9.5% | 15.1µM* | 18.5%
O=C(Nc1ncc(Cc2ccccc2Cl)s1)c1ccc(-c2cccc([N+](=O)[O-])c2)o1 | -9.1% | -4.4% | -4.5% | nt | -0.8% | 13µM*
COc1ccc(N2C(S)=C(C#N)C(=O)NC23CCCCC3)cc1 | 0.7% | 0.7% | -0.1% | nt | 26.9µM* | 15.1%
O=C(c1ccc2c(=O)n(C3CCCC3)c(=S)[nH]c2c1)N1CCCCCC1 | -38.3% | -28.8% | -10.2% | -3.8% | -10.6% | 1.83µM*
COc1ccc(NC(=O)CSc2nnc(NC(=O)c3ccco3)s2)cc1OC | 20.0% | 3.5% | 11.5% | nt | 21.3µM* | ?
COC(=O)N/N=C/c1c[nH]c2ccccc12 | 1.4% | -3.4% | 0.3% | -46.9% | -16.5% | 0.3%
Cc1ccc(C(=O)Nc2ccc(S(=O)(=O)Nc3onc(C)c3C)cc2)cc1 | nt | nt | nt | -2.5% | 12µM* | nt
O=C(Nc1ccc(C(=O)N2CCCCC2)cc1)c1nsc2ccccc12 | nt | nt | nt | nt | 1.35µM* | nt
Clc1cccc(-n2ncc3c(NC4CCCCCC4)ncnc32)c1 | nt | nt | nt | nt | 6.01µM* | nt
COCC1CCCC1OS(N)(=O)=O (stereo not given) | 0.1% | -6.8% | 0.1% | nt | -0.7% | -4.9%
Cc1ccc(OCC(=O)Nc2ccc(C)c(F)c2)c([N+](=O)[O-])n1 | 2µM* | 2.24µM* | ? | nt | 9.53µM* | ?
CCOC(=O)c1[nH]c2cc(OC)c(OC)cc2c1NC(=O)CN1CCN(C)CC1 | -2.9% | -4.4% | 20.6µM* | nt | -0.7% | -10.0%
COc1ccc(C)cc1-n1nnnc1SCc1csc(C)n1 | ? | 16.1% | 1.0% | -9.5% | 2.0% | 15.6%
Cc1cccc(-c2cc3nc(C)cc(N4CC(C)CC(C)C4)n3n2)c1 (stereo not given) | -5.0% | 1.6% | -5.8% | -3.6% | -6.6% | ?
CSC1=N/C(=C\c2ccc(C)s2)C(=O)S1 | -4.5% | -0.1% | 3.0% | 11.4% | -2.6% | 5.6%
COc1ccc(NC(=O)NC2CCCc3ccccc32)cc1 (stereo not given) | 9.9% | 9.1% | 1.1% | nt | -2.6% | -6.7%
CCC(=O)N1c2ccccc2CC1C(=O)NCCc1cc(OC)c(OC)c(OC)c1 (stereo not given) | nt | nt | nt | nt | -4.2% | nt
CS(=O)(=O)Nc1ccc(C2=NN(C(=O)c3ccco3)C(c3ccco3)C2)cc1 (stereo not given) | -1.8% | 0.2% | 2.7% | nt | ? | ?
CC1(C)Cc2c(sc3nc(N/N=C/c4ccccc4)[nH]c(=O)c23)CO1 | 21.8% | 3.3% | 1.7% | -40.3% | ? | 2.2%
COC(=O)c1ccccc1-c1cn(C)c2ccccc2c1=O | 1.8% | -1.5% | -3.7% | nt | -3.5% | -3.6%
SMILES | Rab9 prom act | NPC1 promoter act | ELG1 genotoxic | SMN2 splice enh | FLuc modulator | ELG1 repair inh
O=C1C(Cl)=C(Nc2ccc(O)cc2)C(=O)c2ccccc21 | -45.9% | -35.9% | -9.2% | nt | ? | ?
C=CCn1c(C)cc(C(=O)CSc2nnc(C3CC3)n2C2CC2)c1C | 14.8% | 16.9% | 11.5% | nt | 3.01µM* | ?
CN(C)c1ccc(NC(=O)CC(NCc2ccccn2)C(=O)O)cc1 (stereo not given) | -3.8% | -1.5% | -3.1% | ? | 3.9% | 4.4%
Oc1ccc(/C=N/N2CCOCC2)c(O)c1O | 6.1% | -4.2% | -14.2% | 8.8% | ? | -3.1%
Cc1cc(C)c(NC(=O)CN2C(=O)CC(C)S(=O)(=O)c3ccccc32)c(C)c1 (stereo not given) | 3.1% | ? | 4.1% | nt | 1.0% | ?
O=C(CSc1ccc(-c2cccs2)nn1)N1CCCCCC1 | 24.0% | 17.0% | 8.7% | ? | ? | ?
Cc1nc(-c2ccc(Cl)cc2)sc1C1(C)CC(c2cccnc2)=NO1 (stereo not given) | ? | ? | ? | nt | 16.9µM* | ?
CSc1nc2sc3c(c2c(=S)[nH]1)CC(C)(C)OC3 | 17.3% | 2.5% | -1.9% | nt | 19µM* | -9.1%
Cc1ccc(C(=O)NCC(=O)OCC(=O)c2c(N)n(C)c(=O)n(C)c2=O)cc1C | nt | nt | -2.0% | nt | nt | 9.5%
O=[N+]([O-])c1cc(/C=N/Nc2nc(N3CCCCC3)nc(N3CCCCC3)n2)ccc1O | 0.9% | -2.5% | 2.2% | ? | 15.1µM* | 10.9%
COc1cccc(NC(=S)N2CCC(c3ccc(C)cc3)C2)c1 (stereo not given) | ? | 29.4% | 6.7% | nt | 13.5µM* | ?
Fc1cc(F)c2nc(N3CCCC3)sc2c1 | ? | 26.2% | 8.3% | ? | ? | ?
CN(CC(=O)N1CCN(c2ccccn2)CC1)S(=O)(=O)c1ccc2ccccc2c1 | -2.1% | -1.9% | -17.3% | 22.4% | -1.0% | 10.3µM*
CS(=O)(=O)N1CCc2cc(NC(=O)c3ccc(Cl)cc3Cl)ccc21 | 15.0% | 5.5% | 0.3% | 9.3% | 19µM* | 15.9%
COc1cc(/C=C2/SC(=S)N(CC(=O)O)C2=O)ccc1OC(=O)c1cccs1 | 2.6% | -0.3% | -0.5% | nt | 4.78µM* | 1.9%
Cc1cccc(-c2nc3nc(C)cc(NC(C)c4ccccc4)n3n2)c1 (stereo not given) | nt | nt | nt | nt | 16.9µM* | nt
COc1ccc2nc(NC(=O)c3ccccc3O)sc2c1 | 0.794µM* | 1.26µM* | ? | nt | 0.135µM* | ?
CC(=O)Nc1ccc(NC(=O)CN2CCN(c3ccccn3)CC2)cc1 | -0.7% | -1.5% | -0.3% | nt | -0.5% | 14.8%
O=C(c1ccc(S(=O)(=O)N2CCCC2)cc1)N1CCC(CN2C(=O)c3cccc4cccc(c34)C2=O)CC1 | -8.9% | -7.2% | -17.7% | nt | -2.4% | 10.3µM*
